Screening data deposited in PubChem BioAssay by several laboratories.
This is a sample that favours compounds with a hit; in the whole collection about 1.8% have one here.
Neddyl block: inhibitors of cullin neddylation, primary screen, biochemical, TR-FRET, uHTS, NAE and Ubc12. NEDD8-conjugating enzyme Ubc12 (Homo sapiens) + NEDD8-activating enzyme E1 regulatory …. 360,000 compounds, 0.58% hits. calls only at 25 µM; in the data active = inhibition above about 36%
MBD2 DNA inh: inhibitors of MBD2 binding to methylated DNA, primary screen, biochemical, TR-FRET, DNA-binding domain, human; Methyl-CpG-binding domain protein 2 (Homo sapiens), Q9UBB5; inhibition, % at 4.4 µM; MBD2 binding to methylated oligonucleotide; 370,000 compounds, 0.31% hits; in the data active = inhibition above about 13%
UBC13 polyUb: UBC13 polyubiquitin chain formation inhibitors, primary screen, biochemical, TR-FRET, uHTS; inhibition, % at 20 µM; 330,000 compounds, 0.47% hits; AID 485273, 2010; Ubiquitin-conjugating enzyme E2 N (Homo sapiens), P61088; in the data active = inhibition above about 45%, passing the limit was not always enough
UHRF1 binding: UHRF1 methylated DNA binding inhibitors, primary screen, counter-screen for MBD2 inhibitor project, biochemical, TR-FRET, human UHRF1, single concentration. E3 ubiquitin-protein ligase UHRF1 (Homo sapiens), Q96T88. UHRF1 binding to methylated oligo. inhibition, % at 4.4 µM. 370,000 compounds, 0.75% hits;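 note: UHRF1 SRA domain binding a hemimethylated CpG hairpin DNA probe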
Target sequence (Q96T88 whole entry, looked up, the tested form may be a part): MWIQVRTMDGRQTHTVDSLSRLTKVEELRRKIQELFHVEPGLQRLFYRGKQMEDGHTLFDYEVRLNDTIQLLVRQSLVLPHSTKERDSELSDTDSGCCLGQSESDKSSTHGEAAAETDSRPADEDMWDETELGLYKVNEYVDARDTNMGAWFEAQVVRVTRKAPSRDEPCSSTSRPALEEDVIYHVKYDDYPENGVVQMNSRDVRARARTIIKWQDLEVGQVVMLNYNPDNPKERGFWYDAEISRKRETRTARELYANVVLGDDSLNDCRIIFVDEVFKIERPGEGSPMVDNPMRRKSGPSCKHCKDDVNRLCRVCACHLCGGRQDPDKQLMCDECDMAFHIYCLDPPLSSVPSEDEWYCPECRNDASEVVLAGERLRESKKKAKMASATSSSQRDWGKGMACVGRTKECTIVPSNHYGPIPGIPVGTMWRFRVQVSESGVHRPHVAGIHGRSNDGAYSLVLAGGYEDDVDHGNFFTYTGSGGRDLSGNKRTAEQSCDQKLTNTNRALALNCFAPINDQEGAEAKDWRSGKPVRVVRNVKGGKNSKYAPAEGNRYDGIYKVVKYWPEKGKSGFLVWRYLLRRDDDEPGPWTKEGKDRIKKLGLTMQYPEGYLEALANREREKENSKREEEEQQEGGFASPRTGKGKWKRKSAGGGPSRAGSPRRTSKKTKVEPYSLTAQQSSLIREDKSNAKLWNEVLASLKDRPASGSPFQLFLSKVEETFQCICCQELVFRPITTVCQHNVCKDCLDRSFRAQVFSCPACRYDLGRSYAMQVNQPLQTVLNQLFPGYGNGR
UHRF1 ctr MBD2: UHRF1 methylated DNA binding inhibitors, counter-screen for MBD2 inhibitor project, biochemical, TR-FRET, human UHRF1; shares compounds with MBD2 DNA inh; UHRF1 binding to methylated oligonucleotide; inhibition, % at 4.4 µM; 1,000 compounds, 25% hits;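 note: UHRF1 SRA domain binding a labeled hemimethylated CpG hairpin DNA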
MBD2 confirm: inhibitors of MBD2 binding to methylated DNA, confirmation, biochemical, TR-FRET, DNA-binding domain, human; shares compounds with MBD2 DNA inh; inhibition, % at 4.4 µM; 1,000 compounds, 26% hits; AID 720531, 2013; TR-FRET MBD2-DBD binding to methylated oligonucleotide; in the data active = inhibition above about 14%
Large screens that a line does not name were inactive (follow-up assays come after a bar, where shown). Cut-off read from the data, not from the text of the source, unless noted: active = inhibition above about 21%; inactive = the rest.

COC(=O)C(=Cc1ccncc1)c1cccc2ccccc12	MBD2 DNA inh 39.7 (no result: UBC13 polyUb) | UHRF1 ctr MBD2 inactive | MBD2 confirm inactive
CCCn1c(-c2cccs2)nc2nc3ccccc3nc21	none (not shown: Neddyl block)
COc1ccccc1NS(=O)(=O)c1cccc(C(=O)N/N=C/c2ccc(C)o2)c1	none
CS(=O)(=O)c1ccc(C(=O)Nc2nc(-c3ccco3)c(-c3ccco3)s2)cc1	MBD2 DNA inh 41, UHRF1 binding 88 | UHRF1 ctr MBD2 inactive | MBD2 confirm inactive
CCC1CCCCN1C(=O)COC(=O)c1cccs1 (centres undefined)	MBD2 DNA inh 17 | UHRF1 ctr MBD2 inactive | MBD2 confirm inactive
CC[C@@H]1C(c2ccc(F)cc2)=NN(c2ccccc2)[C@H]1C(=O)N1CCOC1=O	none (no result: UBC13 polyUb)
O=C(NN1C(=O)/C(=C/C=C/c2ccco2)SC1=S)c1ccncc1	MBD2 DNA inh 74, UHRF1 binding 97 | UHRF1 ctr MBD2 90 | MBD2 confirm 63
COC(=O)[C@H]1C[C@@H]1[C@H](NC(=O)c1cnccn1)c1ccccc1	none
O=C1/C(=C/C=C/c2ccco2)SC(=S)N1c1ccc(O)cc1	MBD2 DNA inh 41, UHRF1 binding 87 | UHRF1 ctr MBD2 inactive | MBD2 confirm inactive
O=C1CSC(c2ccc3c(c2)OCO3)N1c1ccc(Oc2ccccc2)cc1 (centres undefined)	none
COc1nc(C)cc(C)c1S(=O)(=O)c1ccc(Cl)cc1	none
Cc1ccc(C)c(NNC(N)=S)c1	none
COc1cc(C)c2c(c1C=O)Oc1c(c(C)c(O)c3c1C(O)OC3=O)OC2=O (centres undefined)	MBD2 DNA inh 31, UHRF1 binding 65 | UHRF1 ctr MBD2 24 | MBD2 confirm inactive
CS(=O)(=O)N(CC(=O)N1CCOCC1)c1ccc(Cl)cc1	none
O=C1CCCCC1Nc1ccc(Br)cc1 (centres undefined)	MBD2 DNA inh 13, UHRF1 binding 21 (no result: UBC13 polyUb) | UHRF1 ctr MBD2 inactive | MBD2 confirm inactive
CC(=O)c1ccc(OC2(C)CCN(Cc3cc4ccccc4[nH]3)C2)cc1 (centres undefined)	MBD2 DNA inh 13.2 (no result: UBC13 polyUb) | UHRF1 ctr MBD2 inactive | MBD2 confirm inactive
CCCn1nc2cc(C(=O)NCc3ccc(OC)cc3)ccc2c1OCC	MBD2 DNA inh 14.2, UHRF1 binding 28.8 (not shown: Neddyl block) | UHRF1 ctr MBD2 inactive | MBD2 confirm inactive
O=C(N/N=C/c1ccc(-c2ccc(S(=O)(=O)Nc3ncccn3)cc2)o1)c1cc2ccccc2cc1O	none
CCOC(=O)c1c(C)n(C)c2ccc(OC)c([N+](=O)[O-])c12	MBD2 DNA inh 13, UHRF1 binding 29 | UHRF1 ctr MBD2 inactive | MBD2 confirm inactive
CCN(Cc1ccccc1)S(=O)(=O)c1ccc(C(=O)Nc2nnc(C3CC3)o2)cc1	none
CC(=O)Nc1cc(-c2cccc(C(=O)N(C)C)c2)cn2c(-c3ccc(C(C)=O)cc3)cnc12	MBD2 DNA inh 14 (no result: UBC13 polyUb) | UHRF1 ctr MBD2 inactive | MBD2 confirm inactive
COc1ccc2c(c1OC)c(=O)n1c3ccc(OC(C)C(=O)NCCCN4CCOCC4)cc3c3ccnc2c31 (centres undefined)	none (not shown: Neddyl block, MBD2 DNA inh, UHRF1 binding)
CC(C)(C)C1CCc2onc(C(=O)NCc3ccc(F)cc3)c2C1 (centres undefined)	MBD2 DNA inh 17 | UHRF1 ctr MBD2 inactive | MBD2 confirm inactive
Cc1c(-c2ccc(F)cc2)nc(N)c(C#N)c1-c1cccnc1	none
Cc1ccc(C)c2[nH]c(=O)c(CN(CCN3CCOCC3)Cc3nnnn3CC3CCCO3)cc12 (centres undefined)	MBD2 DNA inh 18 | UHRF1 ctr MBD2 inactive | MBD2 confirm inactive
CCOC(=O)c1ccc(NC(=O)CCC(=O)NCc2ccco2)cc1	none
Cc1cccc(C(=O)NCc2nnc(SCC(=O)N3CCN(c4ccccc4)CC3)n2C)c1	none
O=C(c1cccc(S(=O)(=O)N2CCOCC2)c1)N1CCN(c2ccccc2)CC1	none
O=C1CCCC2=C1C(c1ccco1)Nc1ccc3ccccc3c12 (centres undefined)	Neddyl block active, MBD2 DNA inh 22, UHRF1 binding 50 | UHRF1 ctr MBD2 48 | MBD2 confirm 21
Cc1ccc2oc(C(=O)NCC(c3ccco3)N3CCCC3)c(C)c2c1 (centres undefined)	none
COC(=O)C[C@@H]1CC[C@@H](NC(=O)C2CCC2)[C@@H](CO)O1	MBD2 DNA inh 21, UHRF1 binding 23 (no result: UBC13 polyUb) | UHRF1 ctr MBD2 inactive | MBD2 confirm inactive
COc1ccc(NS(=O)(=O)c2cn(C)cn2)cc1	none
COC(=O)C1CN(Cc2cn(Cc3ccc(C)cc3)nn2)CCS(=O)(=O)N1Cc1ccccc1 (centres undefined)	none (no result: Neddyl block, UBC13 polyUb)
CCCC(=O)N(CCN1CCOCC1)c1nc2c(C)ccc(C)c2s1	none
CN(C)C1CN(Cc2cn(Cc3cccc(Cl)c3)nn2)S(=O)(=O)C1 (centres undefined)	none (no result: UBC13 polyUb)
O=S(=O)(Nc1cccc(S(=O)(=O)N2CCCC2)c1)c1cccc(Br)c1	MBD2 DNA inh 104.5 | UHRF1 ctr MBD2 inactive | MBD2 confirm inactive
Cc1ccc2nc(Cl)c3cc(C(=O)NCCCN4CCCC4)sc3c2c1	MBD2 DNA inh 15.5 | UHRF1 ctr MBD2 inactive | MBD2 confirm 16.4
COc1ccc(C(C(=O)NC2CCCC2)N(C(=O)c2ccco2)c2ccc(OC)c(OC)c2)cc1 (centres undefined)	none
COc1ccc(S(=O)(=O)Nc2ccccc2C(=O)N2CCOCC2)cc1OC	none
C=CCn1c(SCC(=O)Nc2ncc(Cc3ccc(Br)cc3)s2)nnc1-c1ccncc1	none
Cc1ccccc1Nc1cc(C(=O)NCC2CCCO2)c2ccccc2n1 (centres undefined)	none
C=CC[C@@H](CC(=O)NCCO)C(=O)N[C@H](C)COC(=O)[C@@H](CC=C)Cc1ccc(F)cc1	MBD2 DNA inh 53 | UHRF1 ctr MBD2 inactive | MBD2 confirm inactive
CCc1ccc2[nH]c(=O)c(CN(CCN3CCOCC3)C(=O)Nc3ccccc3F)cc2c1	none
COC(=O)c1ccccc1NC(=O)CSc1nc(O)cc(=O)n1C1CCCC1	MBD2 DNA inh 13.4, UHRF1 binding 24.2 | UHRF1 ctr MBD2 inactive | MBD2 confirm inactive
Cc1cc(NC(=O)C(C)C)ncc1NC(=O)Cc1ccccc1	none
Cc1ccc(/C=C2/C(=O)c3ccc(C(=O)O)cc3C2=O)o1	MBD2 DNA inh 22.2, UHRF1 binding 78.0 (no result: UBC13 polyUb) | UHRF1 ctr MBD2 40.0 | MBD2 confirm inactive
C/C=C/C=[N+](\[O-])C(C)/C(=N/O)c1ccc(F)cc1 (centres undefined)	MBD2 DNA inh 14 | UHRF1 ctr MBD2 inactive | MBD2 confirm inactive
CCC(C)NC(=O)CSc1nc2ccccc2c(=O)n1CCCN1CCCCC1 (centres undefined)	MBD2 DNA inh 13.8 | UHRF1 ctr MBD2 inactive | MBD2 confirm inactive
